High-throughput results deposited in PubChem by National Center for Advancing Translational Sciences (NCATS).
Marburg entry inh: qHTS for inhibitors of binding or entry into cells for Marburg Virus | Marburg virus pseudotyped entry inhibition, cell reporter | Potency, µM (series often up to 37.8 µM), for inactives: top-dose activity change, negative = inhibition, most hits filed as inhibitors | 300,000 tested, 1.8% active | AID 540276, 2011; calls by dose curve; tested in HEK293 cells; note: potency is the fitted concentration of half-maximal effect
FMDV inh: High Throughput Screening for Foot and Mouth Disease Virus Antivirals | FMDV antiviral cell-based qHTS | Potency, µM (titrated, usually from 57.9 µM), inactives show at the top dose activity change, negative = inhibition, actives largely listed as inhibitors | 410,000 tested, 1.2% active | AID 1159524, 2015; calls by dose curve; tested in HEK293T cells; note: read-out not given here; potency is the fitted concentration of half-maximal effect; nearly all actives have a fitted effect of over 45% in size
Vaccinia mCherry: qHTS for Stage-Specific Inhibitors of Vaccinia Orthopoxvirus: mCherry Reporter Primary qHTS; Vaccinia virus mCherry reporter infection, fluorescence; Potency, µM (top dose mostly 36.5 µM), inactives show at the highest dose activity change, negative = inhibition, most hits filed as inhibitors; 310,000 tested, 0.63% active; AID 720579, 2013; calls by dose curve; tested in A549 cells; note: potency is the fitted concentration of half-maximal effect; nearly all actives have a fitted effect of over 35% in size
HCMV antiviral: qHTS Assay for inhibitors of the human cytomegalovirus (HCMV). 410,000 tested, 4.5% active. activity change, negative = inhibition, % at 57.5 µM. AID 1259415, 2018. HFF cells, HCMV-luciferase reporter, 72 h; stronger effect = lower value; in the data active = activity change below about -60%; inconclusive = no clear call, values can overlap the other calls; inactive = above about -39%
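After 16 h attachment at 37C, HFF cells received test compound and HCMV-luciferase (1 PFU/cell); reporter luminescence read 72 h later, data normalized against buffer-only and known inhibitor Salinomycin.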
VACV Venus inh: qHTS for Stage-Specific Inhibitors of Vaccinia Orthopoxvirus: Venus Reporter Primary qHTS; Vaccinia virus Venus reporter expression, fluorescence; Potency, µM (doses to about 36.5 µM), inactives show at the highest dose activity change, negative = inhibition, usual class: inhibitors; 330,000 tested, 0.46% active; calls by dose curve; tested in A549 cells; note: potency is the fitted concentration of half-maximal effect; nearly all actives have a fitted effect of over 30% in size
LASV entry inh: qHTS for Inhibitors of binding or entry into cells for Lassa Virus | Lassa virus pseudotype entry inhibition, cell reporter | Potency, µM (doses to about 37.9 µM), inactives show at the top dose activity change, negative = inhibition, hits mostly inhibitors | 300,000 tested, 1.2% active | AID 540256, 2011; calls by dose curve; tested in HEK293 cells; note: potency is the fitted concentration of half-maximal effect; nearly all actives have a fitted effect of over 50% in size
Numbers without * were called inactive; i = inactive; u = inconclusive; x = no result given; [ ] = dose if it differs, or a comment. Compounds with a hit are over-represented: about 6.5% of the library has one in this group of screens. % is set by controls: 0 for no effect and ±100 for the full control effect.

SMILES | Marburg entry inh | FMDV inh | Vaccinia mCherry | HCMV antiviral | VACV Venus inh | LASV entry inh
COc1cccc(C(=O)N(Cc2ccco2)c2ccccn2)c1 | -4%[46.1 µM] | 22% | -17% | 0 | -9% | 11%[46.1 µM]
COc1ccc(C(=O)N/N=C/c2ccc(OC)c(COc3ccc(F)cc3F)c2)cc1 | u | u | -15% | 33 | -27% | 2.2µM*
CCC(=O)NC(c1cc(Cl)c2ccccc2c1O)C(C)C (stereo not given) | x | 0% | x | -35 | x | x
Cc1ccc(CNC(=O)Cn2c(SCC(=O)Nc3ccc(F)cc3)nc3ccccc32)cc1 | x | -13% | -25% | -93* | -12% | u
COc1ccc2[nH]cc(CCNc3cc(-c4c(C)noc4C)ncn3)c2c1 | x | -16% | x | x | x | x
C/C(CCN1CCCc2nc(C)c(C)cc21)=N\OC[C@@H](O)[C@@H]1O[C@@H]2OC(C)(C)O[C@@H]2[C@H]1O | -8%[14.2 µM] | x | x | x | x | x
CN(C(=O)Cn1cc([N+](=O)[O-])ccc1=O)C1CCCCC1 | 1.3µM* | -18% | -12% | 0 | 4% | 9%
Cc1nnc(N2CCCC(C(=O)NCc3ccccc3F)C2)c2nn(-c3ccccc3)c(C)c12 (stereo not given) | x | 0% | x | -20 | x | x
COc1ccc(-c2nc3cnc(N4CCNCC4)nc3n(CCC#N)c2=O)cc1 | x | -5% | x | x | x | x
Fc1cccc(Cl)c1Cn1c(-c2cccs2)nc2ccccc21 | -25%[46.1 µM] | 0% | -7%[7.34 µM] | -63* | -6%[7.34 µM] | 13%[46.1 µM]
COc1ccc2c(c1)CO[C@H]([C@H](O)CO)[C@H]2C=CC#Cc1ccc(C(C)(C)C)cc1 | -9%[14.2 µM] | x | x | x | x | x
CCC(C)(C)n1nnnc1C(c1cc2cc3c(cc2[nH]c1=O)OCO3)N1CCCCC1 (stereo not given) | 12% | 19% | -11% | 66 | -15% | 6%
Cc1ccc(NC(=O)c2csc(-c3ccccc3)c2C)cc1 | 13µM* | u | x | -13 | x | 6.5µM*
Cc1c(Cl)c([N+](=O)[O-])nn1Cc1ccc(C(=O)N/N=C\c2ccccn2)o1 | -6% | -18% | -25% | 28 | u | 5%
Cc1nc(/C(N)=N/OC(=O)c2c(-c3ccccc3Cl)noc2C)cs1 | 7.9µM* | -13% | i | -39 | -19% | -25%
CC(C)(C)OC(=O)N1C[C@@]23C[C@H](c4cccc(F)c4)[C@@H](C[C@@H]2S1(=O)=O)O3 | x | x | x | 5 | x | x
Nn1c(SC/C=C/c2ccccc2)nnc1-c1ccncc1 | 22% | -24% | i | -69* | -15% | -20%
COC(=O)CC1C(C)(C)C(=O)C2CC3=C(CC[C@]4(C)C3=CC(=O)OC4c3ccoc3)[C@@]1(C)C2=O (stereo not given in full) | x | -17% | 19% | x | 0% | x
CCN(CC)CCCNC(=O)c1ccc(N2CCCCC2)c(NS(=O)(=O)c2ccc(C)cc2)c1 | 15µM* | 9% | x | -34 | x | 11%
COC(=O)[C@H](Cc1ccccc1)N1C[C@@H](N2CCC[C@H]2C)CS1(=O)=O | x | x | x | 6 | x | x
COc1cccc(NC(=O)C(=O)NCCc2csc(-c3ccc(C(F)(F)F)cc3)n2)c1 | x | 0% | -12% | 39 | -12% | 1%[46.1 µM]
Cc1ccc2c(Sc3ccc(Cl)cc3)c(C(=O)N3CCC(C)CC3)[nH]c2c1 | -1%[46.1 µM] | 79% | -8% | 21 | -9% | -20%[46.1 µM]
CC1CC(C)(C)Nc2ccc(N=O)cc21 (stereo not given) | x | u | u | -60* | 0% | x
CCC1CCCCN1S(=O)(=O)c1ccc(NC(=O)C2CCCO2)cc1 (stereo not given) | 13% | -1% | -12% | -4 | -3% | -25%
Cn1cc(C(=O)N/N=C/c2ccc3c(c2)OCO3)c2ccccc21 | 13µM* | 2% | u | 6 | -24% | -11%[46.1 µM]
SMILES | Marburg entry inh | FMDV inh | Vaccinia mCherry | HCMV antiviral | VACV Venus inh | LASV entry inh
O=C(Nc1ccc(F)cc1)Nc1ccc2snnc2c1 | u | -17% | -26% | -75* | -28% | -26%[46.1 µM]
CCCCc1c(C)nc2c(-c3ccc(Cl)cc3)c(C)[nH]n2c1=O | 9%[46.1 µM] | -25% | 11µM* | -7 | u | -10%[46.1 µM]
COc1cccc(C(=O)Nc2nnc(SCC(=O)NC3CC3)s2)c1 | -26% | 41% | i | 71 | -5% | -22%
O=C(CCCCCn1c(=S)[nH]c2ccc(N3CCOCC3)cc2c1=O)NC1CCN(Cc2ccccc2)CC1 | u | u | -12% | u | -21% | 2%
CCCCc1c(-c2ccccc2OC)ncn1Cc1ccc(-c2ccccc2)cc1 | x | 28µM* | u | -22 | u | x
Cc1ccccc1NC1=C/C(=N\S(=O)(=O)c2cccs2)c2ccccc2C1=O | 3.7µM* | 10µM* | x | -106* | x | u
O=c1c2ccccc2nc(/C=C/c2ccc(O)cc2)n1CCc1ccccc1 | u | 35µM* | u | u | -18% | 9.2µM*
COc1ccc(OCCn2c(CCNC(=O)C3CCCCC3)nc3ccccc32)cc1 | x | x | 22% | x | -12% | x
CCn1nnnc1NC(=O)c1cccc(OC)c1 | u | 48% | 0% | 146 | -4% | x
CCCN(CCC)S(=O)(=O)c1ccc(C(=O)Nc2nnc(-c3cc(OC)cc(OC)c3)o2)cc1 | u | u | -21% | x | -4% | -8%
Cc1ccc(C(=O)CN2C(=O)c3ccccc3S2(=O)=O)cc1 | u | 14µM* | 0% | -88* | -8% | u
Cc1ccc(-c2c[n+](Cc3ccc(Cl)c(Cl)c3)c3n2CCC3)cc1 | u | -22% | -23% | -99* | -23% | u
O=C(CN(CC(=O)Nc1ccc(F)cc1)CC(=O)Nc1ccc(F)cc1)Nc1ccc(F)cc1 | x | x | x | 52 | x | x
OC1c2cc(Br)ccc2N=C2CCCN21 (stereo not given) | x | u | x | -100* | x | x
CC(=O)N1CCN(c2nc3c(F)cc(F)cc3s2)CC1 | x | 49% | -4%[7.34 µM] | 104 | -5%[7.34 µM] | 2%[46.1 µM]
COc1ccc(C)cc1NC(=O)c1cc2c(=O)n(Cc3cccnc3)ccc2nc1C | x | -24% | -14% | -15 | -8% | 16%[46.1 µM]
O=C(COc1ccc(Cl)cc1Cl)NC(=S)Nc1ccc(CN2CCOCC2)cc1 | -14% | 28µM* | -16% | -2 | -8% | 0%
C[C@H](CO)N1C[C@H](C)[C@@H](CN(C)S(=O)(=O)c2ccccc2)Oc2ccc(NC(=O)Nc3ccccc3)cc2C1=O | x | -14% | u | -73* | 10µM* | x
Cc1cc(C)c(Cn2c(C(O)c3ccccc3)nc3ccccc32)c(C)c1 (stereo not given) | u | -26% | -10% | u | -21% | u
COc1cc(CNCCc2ccc(S(N)(=O)=O)cc2)ccc1OCc1ccc(Cl)cc1 | u | u | x | -93* | x | u
NC[C@@H]1CC[C@@H](N)[C@@H](O[C@H]2[C@H](O)[C@@H](O[C@H]3O[C@H](CO)[C@@H](O)[C@H](N)[C@H]3O)[C@H](N)C[C@@H]2N)O1 | x | 2% | -5% | x | -8% | x
